# Where “and” joins values, the source holds several entries; their conditions need not be identical. Identical values can stand only once. Results filed as inconclusive are left out. Where a call stands in place of a potency, no number is given. Calls of active or inactive are those of the source. The call rests on the fitted dose curve.
# Biological target: Peroxisome proliferator-activated receptor delta (Homo sapiens) (UniProt Q03181)
# Assay: qHTS assay to identify small molecule agonists of the peroxisome proliferator-activated receptor delta (PPARd) signaling pathway (AID 743212)
# Conditions: HEK293H PPARd-UAS-bla, beta-lactamase FRET ratio, 17 h; series mostly up to 62.6 µM
# Source text: U.S. Tox21 Program National Center for Advancing Translational Sciences [NCATS] NIH Chemical Genomics Center [NCGC] U.S. Environmental Protection Agency [EPA] National Institutes of Environmental Health Sciences [NIEHS] National Toxicology Program [NTP] U.S. Food and Drug Administration [FDA] Tox21 Assay Overview: The peroxisome proliferator-activated receptors (PPARs) are lipid-activated transcription factors of the nuclear receptor superfamily with three distinct subtypes namely PPAR alpha, PPAR delta (PPARd) and PPAR gamma. All these subtypes heterodimerizes with Retinoid X receptor (RXR) and have different physiological functions. […] To identify the compounds that activate PPAR-delta signaling, GeneBLAzer PPAR delta UAS-bla HEK293H cell line (Invitrogen, Carlsbad, CA, USA) containing a beta-lactamase reporter gene under the control of an Upstream Activator Sequence (UAS) was used to screen the Tox21 compound library.
# Tox21 Assay Protocol Summary: PPARd-bla cells were dispensed at 3000 cells/6uL/well in 1536-well black wall/clear bottom plates using a Multidrop Combi (Thermo Fisher Scientific, Waltham, MA) dispenser. After the assay plates were incubated at 37 C and 5% CO2 for 5 h, 23 nL of compounds dissolved in DMSO, positive controls or DMSO only was transferred to the assay plate by a Pintool station (Kalypsys, San Diego, CA). The assay plates were incubated at 37C for 17 h. After 1 uL of LiveBLAzerTM B/G FRET substrate was added using a Bioraptr Flying Reagent Dispenser (FRD) workstation (Beckman Coulter, Indianapolis, IN, USA), the plates were incubated at room temperature for 2 h, and fluorescence intensity was measured by an Envision plate reader (PerkinElmer, Shelton, CT).
# Potency means the concentration at half of the fitted maximal effect.
# Sequence of Peroxisome proliferator-activated receptor delta (Homo sapiens) (Q03181 whole entry, looked up): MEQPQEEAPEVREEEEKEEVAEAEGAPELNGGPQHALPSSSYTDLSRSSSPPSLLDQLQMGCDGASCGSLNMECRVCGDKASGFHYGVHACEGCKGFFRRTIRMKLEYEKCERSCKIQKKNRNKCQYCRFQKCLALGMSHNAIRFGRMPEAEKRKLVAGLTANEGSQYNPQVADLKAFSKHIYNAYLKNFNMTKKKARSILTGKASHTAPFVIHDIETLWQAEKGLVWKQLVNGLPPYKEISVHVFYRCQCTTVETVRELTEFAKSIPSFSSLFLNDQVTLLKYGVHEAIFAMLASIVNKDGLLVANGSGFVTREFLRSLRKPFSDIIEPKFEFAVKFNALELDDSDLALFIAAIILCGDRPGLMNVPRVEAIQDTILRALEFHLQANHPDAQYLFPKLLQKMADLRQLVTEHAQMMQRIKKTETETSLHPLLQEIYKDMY
row,Compound,Potency
1,CC1(C)O[C@@H]2C[C@H]3[C@@H]4CCC5=CC(=O)C=C[C@]5(C)[C@@]4(F)[C@@H](O)C[C@]3(C)[C@]2(C(=O)CO)O1,inactive
2,C=C(C)C(=O)OCC(C)O (stereo not given),inactive
3,CCOC(N)=O,inactive
4,Cc1c(C(=O)O)c(O)cc2c1C(=O)c1c(O)c([C@@H]3O[C@H](CO)[C@@H](O)[C@H](O)[C@H]3O)c(O)c(O)c1C2=O,inactive
5,COc1ccc(C(Cl)=C(c2ccc(OC)cc2)c2ccc(OC)cc2)cc1,inactive
6,COc1cccc(O)c1O,inactive
7,CC12CCC(CC1)C(C)(C)O2,inactive
8,CN(C)CCOC(C)(c1ccccc1)c1ccccn1 (stereo not given),inactive
9,Cc1cn([C@H]2C=C[C@@H](CO)O2)c(=O)[nH]c1=O,inactive
10,CCCCC1(COC(=O)CCC(=O)O)C(=O)N(c2ccccc2)N(c2ccccc2)C1=O,inactive
11,O=S1(=O)OC(c2ccc(O)cc2)(c2ccc(O)cc2)c2ccccc21,inactive
12,CN(C)C(=O)Nc1ccc(Cl)c(Cl)c1,inactive
13,NS(=O)(=O)O,inactive
14,CN(N=O)C(=O)N[C@@H]1[C@@H](O)[C@H](O)[C@@H](CO)O[C@@H]1O,inactive
15,O=c1[nH]cnc2c1ncn2[C@H]1CC[C@@H](CO)O1,inactive
16,CCN(Cc1c(F)cccc1Cl)c1c([N+](=O)[O-])cc(C(F)(F)F)cc1[N+](=O)[O-],inactive
17,CCCCOC(=O)c1ccc(O)cc1,inactive
18,NC1CCCCC1,inactive
19,CCc1nc(N)nc(N)c1-c1ccc(Cl)cc1,inactive
20,OC[C@H]1O[C@H](O[C@]2(CCl)O[C@H](CCl)[C@@H](O)[C@@H]2O)[C@H](O)[C@@H](O)[C@H]1Cl,inactive

row,Compound,Potency
1,CCCc1cc(=O)[nH]c(=S)[nH]1,inactive
2,O=C1c2c(O)cccc2Cc2cccc(O)c21,inactive
3,C=CCc1ccc(O)c(OC)c1,inactive
4,Cc1ncc([N+](=O)[O-])n1C,inactive
5,CS(=O)(=O)OCCCCOS(C)(=O)=O,inactive
6,CCCCNC(=O)NS(=O)(=O)c1ccc(C)cc1,inactive
7,Cc1cc(C)nc(NS(=O)(=O)c2ccc(N)cc2)n1,inactive
8,CN1CCc2cccc3c2[C@H]1Cc1ccc(O)c(O)c1-3,inactive
9,O=c1[nH]cc(F)c(=O)[nH]1,inactive
10,O=C(Nc1ncc([N+](=O)[O-])s1)c1cccs1,inactive
11,Cc1cc(=O)oc2cc(O)ccc12,43.6 µM (active) and 26.6 µM (active)
12,Nc1c(N=Nc2ccc(-c3ccc(N=Nc4cc(S(=O)(=O)O)c5ccccc5c4N)cc3)cc2)cc(S(=O)(=O)O)c2ccccc12,inactive
13,O=C1NC(=O)C(c2ccccc2)(c2ccccc2)N1,inactive
14,CCCCCCCC(=O)OCC(COC(=O)CCCCCCC)OC(=O)CCCCCCC,inactive
15,CCCCC(CC)C(=O)O (stereo not given),inactive
16,CC(=O)C(=O)O,inactive
17,CN1[C@@H]2CC(OC(=O)[C@H](CO)c3ccccc3)C[C@H]1[C@@H]1O[C@@H]12 (stereo not given in full),inactive
18,O=CC(=O)c1ccccc1,inactive
19,Cc1cccc(C)c1,inactive
20,Cc1ncc([N+](=O)[O-])n1CCO,inactive
